Screening data (PubChem BioAssay)
HPGD inh: blocks human HPGD enzyme activity; purified HPGD, NADH fluorescence kinetic, PGE2 substrate; Potency, µM, for the others: top-dose activity change, negative = inhibition, hits mostly inhibitors; 150,000 tested, 4.3% active; note: potency is the fitted concentration of half-maximal effect
Target sequence (P15428 whole entry, looked up): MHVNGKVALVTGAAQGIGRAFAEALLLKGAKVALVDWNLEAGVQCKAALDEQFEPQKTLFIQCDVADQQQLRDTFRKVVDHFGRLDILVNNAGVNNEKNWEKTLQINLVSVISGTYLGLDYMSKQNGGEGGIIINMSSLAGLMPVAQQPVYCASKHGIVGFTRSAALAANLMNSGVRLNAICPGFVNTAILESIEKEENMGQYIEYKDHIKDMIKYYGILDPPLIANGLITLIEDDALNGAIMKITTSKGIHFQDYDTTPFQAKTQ
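20 nM HPGD preincubated 15 min at room temperature with compound in 50 mM Tris-HCl pH 8, 0.01% Tween 20. Started with 1 mM NAD+ and 30 uM prostaglandin E2; NADH fluorescence (360/450 nm) read 5 times over 30-s intervals, last minus first.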
PNC assembly inh: perinucleolar compartment assembly inhibition; activity change (PNC), negative = inhibition, % at 10 µM; 140,000 tested, 3.1% active; PC3M PTB-GFP, PNC prevalence imaging, 16 h; active compounds read low;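 active = readout at or below -70, meaning at least 70% loss of cells showing the perinucleolar compartment, a nuclear body marking cancer cells; inconclusive = readout between -30 and a set limit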;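 note: plate controls were DMSO wells for no effect and camptothecin positive control wells for full effect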
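Read-out is percentage of cells bearing a perinucleolar compartment, from automated 20x imaging of fixed, Hoechst-stained PC3M PTB-GFP cells. Cells were seeded 4 h, then exposed 16 h to compound (23 nl of library stock) in duplicate plates.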
ALDH1A1 block: ALDH1A1 (human) enzyme inhibition; P00352; Potency, µM (highest dose often 75.3 µM), for inactives: at the highest dose activity, negative = inhibition, most hits filed as inhibitors; 220,000 tested, 7.3% active; Purified ALDH1A1, NADH fluorescence, propionaldehyde substrate;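 note: potency is the fitted concentration of half-maximal effect; plate controls were no enzyme wells and a reference inhibitor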
Target sequence (P00352 whole entry, looked up): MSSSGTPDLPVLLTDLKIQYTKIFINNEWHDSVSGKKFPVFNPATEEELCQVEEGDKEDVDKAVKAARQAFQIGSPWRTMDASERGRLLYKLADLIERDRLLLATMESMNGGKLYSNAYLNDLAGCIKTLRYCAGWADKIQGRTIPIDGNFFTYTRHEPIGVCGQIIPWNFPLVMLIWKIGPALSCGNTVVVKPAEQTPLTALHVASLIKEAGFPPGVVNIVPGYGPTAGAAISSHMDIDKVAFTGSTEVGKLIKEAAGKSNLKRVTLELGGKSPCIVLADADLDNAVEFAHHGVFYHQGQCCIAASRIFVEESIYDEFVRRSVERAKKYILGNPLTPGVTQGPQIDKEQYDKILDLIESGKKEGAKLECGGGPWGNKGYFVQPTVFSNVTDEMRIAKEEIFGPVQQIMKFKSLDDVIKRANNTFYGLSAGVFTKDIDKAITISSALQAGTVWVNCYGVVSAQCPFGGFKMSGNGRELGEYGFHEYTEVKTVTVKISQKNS
Luc counter: Kinase-Glo luciferase inhibition (counter-screen). 200,000 tested, 0.28% active. Kinase-Glo luciferase, ATP luminescence, 8 min. Potency, µM (highest dose often 38.3 µM), without a hit: top-dose activity change, negative = inhibition, hits mostly inhibitors; active = well fitted inhibition curve with a large enough effect; inconclusive = small, poorly fitted or top-dose-only effect; note: potency is the fitted concentration of half-maximal effect; nearly all actives have a fitted effect of over 60% in size
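Inhibition of Kinase-Glo luciferase light generation was assessed at 10 uM ATP in pH 7.2 imidazole buffer, with luminescence measured after eight minutes at ambient temperature.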
Lamin A splicing: changes lamin A minigene splicing in HeLa cells; HeLa LMNA splicing GFP/RFP minigene ratio, 48 h; AID 1487; 200,000 tested, 0.01% active; Potency, µM (titrated, usually from 46.1 µM), for the others: at the top dose ratio change, negative = inhibition, actives largely listed as inhibitors; active = well fitted inhibition curve with a large enough effect in the signal ratio, with a control signal flat, not every such curve was filed as active; inconclusive = small, poorly fitted or top-dose-only effect, or effect the other way, or a change in a side signal; the % refers to the signal ratio; note: potency is the fitted concentration of half-maximal effect
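S3 HeLa stable clones carrying a lamin A-EGFP splicing minigene plus DsRed2 were seeded at 600 cells/well in Opti-MEM with 2% FBS, pin-dosed and incubated 48 h at 37°C. Acumen cytometry (488 nm) gave the GFP/RFP total-intensity ratio.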
IMPase cell inh: membrane-permeable compound that blocks inositol monophosphatase | P97697 | CHO-M1 cells, IP1 accumulation, HTRF TR-FRET ratio | inhibition (IP1 accumulation), % at 46.1 µM | 120,000 tested, under 10 active | AID 901; active = well fitted curve in the direction sought with a large enough effect in the signal ratio, not every such curve was filed as active; inconclusive = small, poorly fitted or top-dose-only effect, or a change in a side signal; inactive = no such curve, though single readings can be large or run the other way; the % refers to the signal ratio;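 note: cells stimulated with carbachol in lithium chloride buffer; plate controls were DMSO basal wells for no effect and reference inhibitor wells for full effect; higher means more IMPase inhibition seen as more IP1 and lower FRET ratio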
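Cellular IMPase inhibition is scored as a rise in cytosolic IP1, detected by competitive TR-FRET between d2-labelled IP1 and a europium anti-IP1 antibody. M1-expressing CHO cells were stimulated with carbachol for 30 min at 37C, with lithium (50 mM LiCl) present in the buffer.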
* hit, by the source's call; ? = inconclusive; · = no result given; [ ] = remark or other dose. The list is not random: actives were taken first. Their share in the collection is about 10%. Unless noted, calls come from the whole dose curve; as a rule, active = well fitted inhibition curve with a large enough effect (not every such curve was filed as active); inconclusive = small, poorly fitted or top-dose-only effect, or another doubt; inactive = no such curve, though single readings can be large or run the other way. Unless noted, % is set by controls: 0 for no effect and ±100 for the full control effect.

SMILES	HPGD inh	PNC assembly inh	ALDH1A1 block	Luc counter	Lamin A splicing	IMPase cell inh
COCCCNC(=S)N1CCN(c2ccc([N+](=O)[O-])cc2)CC1	-7.9%	26.9	28.2µM*	1.1%	?	-4.3
COc1cccc(-n2c(SCC(=O)NC3CCCC3)nnc2-c2ccco2)c1	?	?	?	-1.2%	-9.0%	4.9
COc1cc2c(cc1NC(=O)CSc1nnc(Cc3cccs3)n1Cc1ccco1)oc1ccccc12	-29.7%	21.1	5.01µM*	0.3%	-3.0%	11.0
N#Cc1cc2c(nc1SCC(=O)Nc1sc3c(c1C#N)CCC3)CCCCCC2	-9.8%	?	15.8µM*	-0.5%	3.3%	-6.4
O=C(O)/C=C\C(=O)Nc1ccc(F)c(F)c1F	·	·	22.4µM*	·	·	·
COc1cccc2c1C(=O)c1c(O)c3c(c(O)c1C2=O)C[C@@](O)(C(=O)CO)C[C@@H]3O[C@H]1C[C@H](N)[C@H](O)[C@H](C)O1	-14.3%	-114.6*	?	-27.6%	?	·
COc1ccc(C(=O)N2CCC3(CC2)CCN(c2cccc(-c4ccccc4)c2)CC3)cc1	-25.2%	·	?	2.5%	·	·
CCOC(=O)c1c(N)sc(-c2ccccc2)c1C	?	-18.9	?	-2.4%	-2.4%	9.5
S=C1NC2=C(CCCC2)C2(CCCCC2)N1	-13.4%	319.9	0.316µM*	3.3%	-9.3%	-4.6
CC(=O)N(C)c1nc(-c2ccc(Cl)cc2)cs1	-9.1%	42.2	1.2%	-5.8%	4.0%	3.9
COc1cc(OC)cc(-c2nnc(SCC(=O)N3CCCCC3)o2)c1	25.1µM*	-26.4	-13.9%	-0.6%	-13.7%	-6.8
CCC(C)NC(=O)COc1ccc(S(=O)(=O)N2CCOCC2)cc1 (centres undefined)	-7.1%	10.4	5.01µM*	-2.7%	4.8%	1.9
O=C(CSc1nc2ccc(NC(=O)CSc3nnnn3Cc3ccccc3)cc2s1)Nc1ccccc1	?	259.0	12.6µM*	2.3%	-5.4%	4.2
COC(=O)CCCC(=O)N1CCCC(C(=O)c2ccc(OC)cc2C)C1 (centres undefined)	·	·	2.51µM*	0.8%	·	·
N#Cc1cc2c(nc1SCc1cccnc1)CCCC2	12.6µM*	?	?	-7.5%	?	9.7
COC(=O)c1ccc(C(NC(=O)OCc2ccccc2)/C(C)=C/[C@@H](C)C(=O)Nc2ccc(OC)cc2)cc1 (some centres undefined)	-14.5%	·	?	-2.0%	·	·
C=CC1=C2C=C(C3CC3)N(CCOC)C=C2C(=O)C(C)(OC(=O)c2ccco2)C1=O (centres undefined)	-8.6%	·	2.5%[13.5 µM]	-1.1%[7.66 µM]	-5.9%[9.22 µM]	·
CC1=C2[C@@H]([C@H](C)CC[C@H]2/C=C(\C)C(=O)O)[C@H](O)C1	-9.8%	·	?	·	·	·
CC(C)CC1(C(=O)NCCc2c[nH]c3ccccc23)C=CCN1C(=O)c1ccccc1 (centres undefined)	-10.8%	38.7	-2.5%	0.5%	-2.9%	·
Clc1cccc(-c2nnc3sc(-c4ccc5c(c4)OCO5)nn23)c1	·	6.1	20µM*	·	4.5%	5.0
Cc1ccc(-n2ncc(C(=O)NCCN3CCOCC3)c2C2CCN(C(=O)OC(C)(C)C)CC2)c(C)c1	·	·	·	·	12.2%[46 µM]	·
O=C(Cc1ccccc1)Nc1cccc(N2CCCC2)c1	?	?	14.1µM*	5.3%	-13.1%	6.7
O=C(Cn1c(S(=O)(=O)Cc2ccccc2)nc2ccccc21)N1CCCCC1	-17.9%	?	25.1µM*	5.6%	-12.9%	14.9
CCOc1ccc(CNC(=O)c2cnc3sc(N(CC)CC)nn3c2=O)cc1OC	·	·	·	·	7.1%[46 µM]	·
COc1c2c(nc3ccccc13)O[C@@H]([C@@](C)(O)CO)C2	·	·	·	·	·	-2.3
SMILES	HPGD inh	PNC assembly inh	ALDH1A1 block	Luc counter	Lamin A splicing	IMPase cell inh
CN(C)CCNC(=O)CCCN1C(=O)c2cccnc2Oc2ccc(Cl)cc21	·	·	·	·	14.6%[46 µM]	·
CC(=O)N1CCc2cc(S(=O)(=O)Nc3cccc(C(F)(F)F)c3)ccc21	-2.1%	-3.0	6.1%	-0.8%	?	5.9
COC(=O)c1cccc(-n2c(C)cc(C=O)c2C)c1C	-11.4%	4.8	0.631µM*	-5.7%	1.3%	·
O=C(/C=C/c1ccc(-c2ccccc2[N+](=O)[O-])o1)c1ccccc1	-27.7%	52.7	17.8µM*	0.5%	-7.6%	·
O=C(Nc1c(C(=O)c2ccc(F)cc2)oc2ccccc12)c1cc(-c2ccccc2)on1	·	·	·	·	12.6%[46 µM]	·
Cc1cc(NC(=O)Nc2ccc(N(C)C)cc2)c2cc(F)cc(F)c2n1	-9.1%	·	-7.1%	2.0%	·	37.1
CC(C)(C)c1ccc(OCC(=O)NCc2ccco2)c(Br)c1	-27.5%	-14.9	17.8µM*	0.9%	2.5%	9.7
CC(C)C[C@@H](CC(=O)N[C@@H](CCC(=O)O)CC(=O)O)NC(=O)[C@@H]1CCCC[C@H]1NC(=O)C[C@@H](NC(=O)C[C@H](Cc1c[nH]c2ccccc12)NC(=O)[C@@H]1CNCC[C@H]1N)C(C)C	-7.3%	·	9.8%	0.6%	·	·
Cc1ccc(/C=C/C(=O)N2CCN(c3ncccn3)CC2)o1	20µM*	-10.0	3.55µM*	0.1%	6.6%	·
O=c1c(-c2ccco2)[n+]([O-])c2ccccc2n1OCc1ccccc1[N+](=O)[O-]	·	·	14.1µM*	0.1%	·	·
C[Si](C)(C)Cl	-6.5%	·	22.4µM*	·	·	·
COC(=O)CN1C(=O)C(O)(CC(=O)c2ccc(Cl)cc2)c2ccccc21 (centres undefined)	-10.1%	?	0.224µM*	-2.8%	-6.0%	6.7
COCC(=O)N1CCC[C@@]2(CCN(Cc3nccs3)C2)C1	-10.4%	·	5.3%	-0.4%	·	·
Cc1cc(O)c(/C=N/Nc2ccc(Cl)cc2)c(=O)o1	-14.4%	-24.2	3.8%	-4.8%	21.5%	27.4
Cc1ccc(-n2c([O-])nc(-[n+]3ccccc3)c2C=O)cc1	-14.8%	-6.6	8.91µM*	-8.0%	-4.7%	2.7
CCOC(=O)C1C(=O)C=C(c2ccc(C)cc2)CC1c1ccco1 (centres undefined)	-18.6%	25.1	?	-3.9%	17.3%[0.0737 µM]	6.6
CC(Sc1n[nH]c(N)n1)C(=O)C12CC3CC(CC(C3)C1)C2 (centres undefined)	-15.4%	30.7	?	1.4%	4.0%	1.6
COc1ccc(NC(=S)NCCc2ccc(S(N)(=O)=O)cc2)c(OC)c1	·	·	22.4µM*	-1.2%	·	·
Cc1cccc(NC(=O)CSc2nnc(CNC(=O)c3ccc(S(=O)(=O)N(C)C)cc3)n2-c2ccc(F)cc2)c1	-8.2%	-5.9	?	-0.1%	-0.3%	·
Cc1c(NC(=O)C2CCCNC2=O)c(=O)n(-c2ccccc2)n1C (centres undefined)	-9.8%	36.2	-20.8%	4.2%	-2.9%	-6.7
N#C/C(=C\c1ccc(O)c(O)c1)C(=O)OCCc1cccs1	28.2µM*	·	-11.1%	0.8%	·	1.5
Cc1cc(C)n(-c2ccc(C(=O)OCC(=O)c3ccc(Br)s3)cc2)n1	-11.5%	-18.2	22.4µM*	-3.9%	2.5%	-24.0
O=C(O)CCC/C=C\CC1C2CCC(O2)C1CNNC(=O)Nc1ccccc1 (centres undefined)	-9.1%	·	-5.4%	2.2%	·	·
C=CCN=c1scc(-c2ccc3c(c2)NC(=O)CO3)n1/N=C(\C)c1ccccn1	·	·	2.82µM*	2.9%	?	·
COCCCNC(=S)NNC(=S)Nc1ccc(F)cc1F	?	-8.6	7.94µM*	9.3%	1.3%	3.4
CCOc1ccccc1C(=O)NCC(=O)O	·	·	6.6%	7.9%	?	·
